From PMC7862700, “An all-to-all approach to the identification of sequence-specific readers for epigenetic DNA modifications on cytosine”

What was measured:
Assay in all cases: DAPPL (digital affinity profiling via proximity ligation, sequencing); 10 mM Tris-HCl pH 7.5, 50 mM NaCl, 1 mM DTT, 4% glycerol, room temperature, 30 min; GST-TFs on glutathione beads, 16-mer random dsDNA library, 0.1% formaldehyde crosslink after washing; high values mean tight binding
Settings in all cases: protein: recombinant; tags: N-terminal GST; dsDNA, one strand shown
FEV = biological target: T1, FEV (Homo sapiens, UniProt Q99581 1-238)
T1 sequence: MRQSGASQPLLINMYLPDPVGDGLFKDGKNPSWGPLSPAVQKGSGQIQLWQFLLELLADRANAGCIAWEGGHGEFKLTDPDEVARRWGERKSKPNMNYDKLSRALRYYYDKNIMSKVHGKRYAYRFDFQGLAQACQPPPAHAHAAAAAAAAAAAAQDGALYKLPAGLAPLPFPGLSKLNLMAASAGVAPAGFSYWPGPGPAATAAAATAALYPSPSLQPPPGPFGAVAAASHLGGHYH
In short: (§1)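 A tag-only sample was pooled with DNA-barcoded human transcription factors that had been expressed in yeast as GST fusions and captured on glutathione beads. The pools were incubated for 30 min at room temperature with 200 nmole of a random double-stranded 16-mer DNA library in Tris/NaCl/DTT/glycerol buffer, then washed, crosslinked with 0.1% formaldehyde, proximity-ligated (BsaI/T4 ligase, 1 h, 37 °C), PCR-amplified and sequenced on an Illumina NextSeq500. Binding signal is each hexamer's read frequency for a factor divided by its frequency for the tag-only sample.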

ETV5 = ETV5 (Homo sapiens, UniProt P41161 1-510)
In short: as §1

SPIC = biological target: T2, SPIC (Homo sapiens, UniProt Q8N5J4 1-248)
T2 sequence: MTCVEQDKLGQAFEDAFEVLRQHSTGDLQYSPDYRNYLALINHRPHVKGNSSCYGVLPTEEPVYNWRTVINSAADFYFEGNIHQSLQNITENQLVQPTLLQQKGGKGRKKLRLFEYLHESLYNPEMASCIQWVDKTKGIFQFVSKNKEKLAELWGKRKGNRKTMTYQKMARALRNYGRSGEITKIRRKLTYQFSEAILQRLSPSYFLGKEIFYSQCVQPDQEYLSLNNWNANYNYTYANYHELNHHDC
In short: as §1

ELF4 = ELF4 (Homo sapiens, UniProt Q99607 1-663)
In short: as §1

ELK4 = biological target: T3, ELK4 (Homo sapiens, UniProt P28324-2 1-405)
T3 sequence: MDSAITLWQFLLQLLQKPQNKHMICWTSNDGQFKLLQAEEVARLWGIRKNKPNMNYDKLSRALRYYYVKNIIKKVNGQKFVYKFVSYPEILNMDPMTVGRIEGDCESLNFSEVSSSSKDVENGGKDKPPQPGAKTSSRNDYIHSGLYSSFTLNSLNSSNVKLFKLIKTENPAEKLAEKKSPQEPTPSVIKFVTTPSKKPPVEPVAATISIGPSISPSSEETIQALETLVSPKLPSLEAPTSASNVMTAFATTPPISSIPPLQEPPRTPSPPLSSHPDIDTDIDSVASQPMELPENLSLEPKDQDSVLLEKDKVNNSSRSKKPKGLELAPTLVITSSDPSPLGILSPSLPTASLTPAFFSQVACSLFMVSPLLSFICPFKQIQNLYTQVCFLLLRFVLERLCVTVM
In short: as §1

ETV2 = biological target: T4, ETV2 (Homo sapiens, UniProt O00321 1-342)
T4 sequence: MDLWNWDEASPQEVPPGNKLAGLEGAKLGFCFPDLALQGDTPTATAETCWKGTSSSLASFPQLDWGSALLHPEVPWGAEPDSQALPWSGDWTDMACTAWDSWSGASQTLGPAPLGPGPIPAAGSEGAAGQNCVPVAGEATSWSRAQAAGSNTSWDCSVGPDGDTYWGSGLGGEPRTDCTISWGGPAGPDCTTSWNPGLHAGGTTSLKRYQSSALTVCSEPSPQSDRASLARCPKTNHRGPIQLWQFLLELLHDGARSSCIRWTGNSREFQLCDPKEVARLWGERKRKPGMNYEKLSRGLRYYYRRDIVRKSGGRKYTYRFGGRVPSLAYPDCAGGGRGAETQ
In short: as §1

ELF3 = biological target: T5, ELF3 (Homo sapiens, UniProt P78545 1-371)
T5 sequence: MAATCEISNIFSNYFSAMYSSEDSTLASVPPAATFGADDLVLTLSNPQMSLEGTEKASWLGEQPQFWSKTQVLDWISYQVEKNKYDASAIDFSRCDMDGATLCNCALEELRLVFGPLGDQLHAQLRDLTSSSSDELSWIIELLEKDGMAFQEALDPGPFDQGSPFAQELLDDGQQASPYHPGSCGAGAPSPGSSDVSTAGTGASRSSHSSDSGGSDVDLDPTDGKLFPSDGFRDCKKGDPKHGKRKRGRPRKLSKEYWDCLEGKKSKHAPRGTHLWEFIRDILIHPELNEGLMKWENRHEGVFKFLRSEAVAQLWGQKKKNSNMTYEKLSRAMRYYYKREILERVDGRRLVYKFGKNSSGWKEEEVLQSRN
In short: as §1

ETV1 = ETV1 (Homo sapiens, UniProt P50549 1-477)
In short: as §1

ERF = biological target: T6, ERF (Homo sapiens, UniProt P50548 1-548)
T6 sequence: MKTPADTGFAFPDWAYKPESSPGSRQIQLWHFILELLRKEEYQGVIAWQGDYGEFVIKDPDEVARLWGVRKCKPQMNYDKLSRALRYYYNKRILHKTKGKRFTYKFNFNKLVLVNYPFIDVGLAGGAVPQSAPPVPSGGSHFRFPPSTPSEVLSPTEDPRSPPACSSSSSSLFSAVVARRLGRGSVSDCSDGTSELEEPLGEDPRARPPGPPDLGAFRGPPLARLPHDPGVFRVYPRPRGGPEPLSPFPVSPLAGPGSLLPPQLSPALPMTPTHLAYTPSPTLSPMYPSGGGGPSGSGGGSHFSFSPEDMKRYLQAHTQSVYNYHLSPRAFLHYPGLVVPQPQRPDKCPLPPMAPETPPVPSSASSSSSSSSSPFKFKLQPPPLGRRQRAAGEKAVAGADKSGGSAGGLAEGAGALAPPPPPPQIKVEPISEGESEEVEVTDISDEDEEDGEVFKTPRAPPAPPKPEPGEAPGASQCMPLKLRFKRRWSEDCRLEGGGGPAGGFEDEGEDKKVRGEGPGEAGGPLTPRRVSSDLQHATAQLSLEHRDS
In short: as §1

ETV3L = biological target: T7, ETV3L (Homo sapiens, UniProt Q6ZN32 1-361)
T7 sequence: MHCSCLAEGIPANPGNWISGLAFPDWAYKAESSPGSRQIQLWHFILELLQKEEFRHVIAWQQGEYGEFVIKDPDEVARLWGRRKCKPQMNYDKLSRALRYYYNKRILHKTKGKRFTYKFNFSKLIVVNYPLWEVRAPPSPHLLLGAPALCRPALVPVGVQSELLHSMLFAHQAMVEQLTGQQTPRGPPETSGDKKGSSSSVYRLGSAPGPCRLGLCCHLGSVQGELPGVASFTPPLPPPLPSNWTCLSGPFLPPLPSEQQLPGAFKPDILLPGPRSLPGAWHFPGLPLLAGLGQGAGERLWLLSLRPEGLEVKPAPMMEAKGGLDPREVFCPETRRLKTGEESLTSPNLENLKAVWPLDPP
In short: as §1

ETS2 = biological target: T8, ETS2 (Homo sapiens, UniProt P15036 1-469)
T8 sequence: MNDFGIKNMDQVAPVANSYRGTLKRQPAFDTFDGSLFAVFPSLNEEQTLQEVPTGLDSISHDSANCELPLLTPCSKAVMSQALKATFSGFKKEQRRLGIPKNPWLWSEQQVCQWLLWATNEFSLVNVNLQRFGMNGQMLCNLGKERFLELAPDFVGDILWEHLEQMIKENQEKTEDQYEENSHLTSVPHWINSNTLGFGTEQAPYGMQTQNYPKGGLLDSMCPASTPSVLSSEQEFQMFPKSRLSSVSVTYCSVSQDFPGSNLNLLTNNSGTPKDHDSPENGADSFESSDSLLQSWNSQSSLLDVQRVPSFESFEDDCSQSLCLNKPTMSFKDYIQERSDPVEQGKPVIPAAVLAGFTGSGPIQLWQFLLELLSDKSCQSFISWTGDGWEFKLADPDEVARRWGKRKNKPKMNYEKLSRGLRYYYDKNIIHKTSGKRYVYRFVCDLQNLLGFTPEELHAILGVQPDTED
In short: as §1

SPDEF = biological target: T9, SPDEF (Homo sapiens, UniProt O95238 1-335)
T9 sequence: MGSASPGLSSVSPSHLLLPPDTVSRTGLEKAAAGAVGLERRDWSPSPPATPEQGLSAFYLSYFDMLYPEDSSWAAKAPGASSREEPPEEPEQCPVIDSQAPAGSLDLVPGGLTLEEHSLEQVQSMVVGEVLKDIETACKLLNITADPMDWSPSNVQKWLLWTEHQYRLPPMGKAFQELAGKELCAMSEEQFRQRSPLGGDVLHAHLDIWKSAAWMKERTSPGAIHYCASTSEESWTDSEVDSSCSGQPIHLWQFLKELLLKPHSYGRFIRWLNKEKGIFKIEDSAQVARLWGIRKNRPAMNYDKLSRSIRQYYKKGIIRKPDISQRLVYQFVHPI
In short: as §1

ETV7 = biological target: T10, ETV7 (Homo sapiens, UniProt Q9Y603 1-341)
T10 sequence: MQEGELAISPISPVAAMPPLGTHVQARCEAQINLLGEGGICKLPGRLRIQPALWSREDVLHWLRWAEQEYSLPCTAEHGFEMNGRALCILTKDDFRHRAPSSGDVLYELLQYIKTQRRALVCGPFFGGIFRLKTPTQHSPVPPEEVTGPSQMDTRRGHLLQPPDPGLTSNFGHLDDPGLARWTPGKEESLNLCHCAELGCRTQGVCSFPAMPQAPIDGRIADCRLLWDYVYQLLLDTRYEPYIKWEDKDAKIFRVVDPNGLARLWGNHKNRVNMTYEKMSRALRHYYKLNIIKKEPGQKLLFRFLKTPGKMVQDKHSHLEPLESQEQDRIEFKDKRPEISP
In short: as §1

ELF5 = biological target: T11, ELF5 (Homo sapiens, UniProt Q9UKW6-2 1-255)
T11 sequence: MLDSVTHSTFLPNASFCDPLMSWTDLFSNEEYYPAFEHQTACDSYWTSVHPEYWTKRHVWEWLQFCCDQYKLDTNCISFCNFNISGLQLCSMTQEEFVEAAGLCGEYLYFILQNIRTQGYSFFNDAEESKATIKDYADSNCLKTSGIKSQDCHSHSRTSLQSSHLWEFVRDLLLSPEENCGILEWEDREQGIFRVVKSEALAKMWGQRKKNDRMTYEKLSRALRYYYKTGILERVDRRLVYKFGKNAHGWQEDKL
In short: as §1

ETV3 = biological target: T12, ETV3 (Homo sapiens, UniProt P41162-2 1-143)
T12 sequence: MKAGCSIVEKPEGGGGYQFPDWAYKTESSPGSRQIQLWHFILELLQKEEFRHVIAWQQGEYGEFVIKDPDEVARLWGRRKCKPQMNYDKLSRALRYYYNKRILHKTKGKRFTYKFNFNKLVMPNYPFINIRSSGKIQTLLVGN
In short: as §1

ETV6 = ETV6 (Homo sapiens, UniProt P41212 1-452)
In short: as §1

Sequence of ELF4 (Q99607 whole entry): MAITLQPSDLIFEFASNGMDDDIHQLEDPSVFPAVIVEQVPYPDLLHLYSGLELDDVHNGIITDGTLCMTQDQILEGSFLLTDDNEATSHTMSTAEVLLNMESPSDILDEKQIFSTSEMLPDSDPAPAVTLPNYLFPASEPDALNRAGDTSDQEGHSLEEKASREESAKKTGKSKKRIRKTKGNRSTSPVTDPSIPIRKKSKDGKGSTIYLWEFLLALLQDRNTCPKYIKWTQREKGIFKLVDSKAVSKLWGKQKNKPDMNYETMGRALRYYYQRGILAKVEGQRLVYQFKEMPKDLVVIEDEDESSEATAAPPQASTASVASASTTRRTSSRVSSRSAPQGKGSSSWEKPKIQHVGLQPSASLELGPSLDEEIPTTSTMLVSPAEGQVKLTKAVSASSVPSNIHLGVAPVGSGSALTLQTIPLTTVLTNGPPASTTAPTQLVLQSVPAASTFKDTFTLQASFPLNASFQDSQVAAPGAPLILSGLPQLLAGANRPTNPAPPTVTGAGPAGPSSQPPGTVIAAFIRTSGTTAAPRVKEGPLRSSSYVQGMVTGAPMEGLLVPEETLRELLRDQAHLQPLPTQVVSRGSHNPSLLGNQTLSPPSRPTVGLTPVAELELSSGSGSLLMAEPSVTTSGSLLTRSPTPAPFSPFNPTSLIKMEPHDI
Sequence of ETV6 (P41212 whole entry): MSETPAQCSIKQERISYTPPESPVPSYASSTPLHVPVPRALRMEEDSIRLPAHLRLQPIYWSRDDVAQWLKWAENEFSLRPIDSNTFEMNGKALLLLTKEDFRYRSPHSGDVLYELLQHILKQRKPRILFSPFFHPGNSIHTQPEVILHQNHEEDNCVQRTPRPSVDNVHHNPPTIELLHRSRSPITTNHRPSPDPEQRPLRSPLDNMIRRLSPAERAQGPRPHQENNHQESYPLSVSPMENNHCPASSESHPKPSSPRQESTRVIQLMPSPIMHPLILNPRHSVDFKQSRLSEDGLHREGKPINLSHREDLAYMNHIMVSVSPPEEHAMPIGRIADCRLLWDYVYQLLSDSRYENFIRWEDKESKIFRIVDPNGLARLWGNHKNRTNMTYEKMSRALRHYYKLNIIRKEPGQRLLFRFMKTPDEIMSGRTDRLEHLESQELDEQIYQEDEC
Sequence of ETV1 (P50549 whole entry): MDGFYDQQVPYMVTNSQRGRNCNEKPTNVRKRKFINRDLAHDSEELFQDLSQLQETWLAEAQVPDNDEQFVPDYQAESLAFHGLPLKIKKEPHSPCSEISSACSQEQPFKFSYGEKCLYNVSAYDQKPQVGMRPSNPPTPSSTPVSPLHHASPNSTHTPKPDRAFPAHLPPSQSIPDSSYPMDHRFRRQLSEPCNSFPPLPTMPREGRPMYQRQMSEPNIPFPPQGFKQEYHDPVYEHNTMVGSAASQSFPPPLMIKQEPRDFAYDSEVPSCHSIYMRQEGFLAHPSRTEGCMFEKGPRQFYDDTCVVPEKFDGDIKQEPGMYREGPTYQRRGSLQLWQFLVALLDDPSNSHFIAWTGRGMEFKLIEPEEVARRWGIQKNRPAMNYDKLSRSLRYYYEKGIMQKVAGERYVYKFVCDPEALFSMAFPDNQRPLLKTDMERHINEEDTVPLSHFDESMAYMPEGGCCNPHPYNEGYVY
Sequence of ETV5 (P41161 whole entry): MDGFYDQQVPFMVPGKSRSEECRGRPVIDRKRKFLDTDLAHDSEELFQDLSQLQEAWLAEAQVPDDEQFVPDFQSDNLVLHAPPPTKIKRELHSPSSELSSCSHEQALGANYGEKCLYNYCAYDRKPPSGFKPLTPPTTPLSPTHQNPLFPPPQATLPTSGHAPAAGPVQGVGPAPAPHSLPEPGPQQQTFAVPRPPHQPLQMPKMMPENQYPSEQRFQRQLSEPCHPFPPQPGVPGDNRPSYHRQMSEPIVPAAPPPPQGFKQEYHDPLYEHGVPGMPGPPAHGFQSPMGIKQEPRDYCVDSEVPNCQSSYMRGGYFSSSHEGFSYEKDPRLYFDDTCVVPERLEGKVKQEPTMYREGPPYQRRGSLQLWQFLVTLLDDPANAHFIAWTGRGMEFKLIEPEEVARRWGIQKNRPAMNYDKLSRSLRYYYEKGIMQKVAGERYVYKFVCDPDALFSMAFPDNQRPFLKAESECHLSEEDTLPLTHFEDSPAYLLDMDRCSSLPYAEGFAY

Row | Sequence | binding signal (FEV) | binding signal (ETV5) | binding signal (SPIC) | binding signal (ELF4) | binding signal (ELK4) | binding signal (ETV2) | binding signal (ELF3) | binding signal (ETV1) | binding signal (ERF) | binding signal (ETV3L) | binding signal (ETS2) | binding signal (SPDEF) | binding signal (ETV7) | binding signal (ELF5) | binding signal (ETV3) | binding signal (ETV6)
1 | CACCAC | 1.19 fold enrichment (6-mer frequency, TF over GST control) | 1.1 fold enrichment (6-mer frequency, TF over GST control) | 1.3 fold enrichment (6-mer frequency, TF over GST control) | 1.13 fold enrichment (6-mer frequency, TF over GST control) | 1.22 fold enrichment (6-mer frequency, TF over GST control) | 1.14 fold enrichment (6-mer frequency, TF over GST control) | 1.24 fold enrichment (6-mer frequency, TF over GST control) | 1.16 fold enrichment (6-mer frequency, TF over GST control) | 1.14 fold enrichment (6-mer frequency, TF over GST control) | 1.19 fold enrichment (6-mer frequency, TF over GST control) | 1.15 fold enrichment (6-mer frequency, TF over GST control) | 1.16 fold enrichment (6-mer frequency, TF over GST control) | 1.04 fold enrichment (6-mer frequency, TF over GST control) | 1.11 fold enrichment (6-mer frequency, TF over GST control) | 1.11 fold enrichment (6-mer frequency, TF over GST control) | 1.14 fold enrichment (6-mer frequency, TF over GST control)
2 | ACCCGG | 1.61 fold enrichment (6-mer frequency, TF over GST control) | 1.89 fold enrichment (6-mer frequency, TF over GST control) | 1.61 fold enrichment (6-mer frequency, TF over GST control) | 1.7 fold enrichment (6-mer frequency, TF over GST control) | 1.52 fold enrichment (6-mer frequency, TF over GST control) | 1.63 fold enrichment (6-mer frequency, TF over GST control) | 1.77 fold enrichment (6-mer frequency, TF over GST control) | 1.81 fold enrichment (6-mer frequency, TF over GST control) | 1.48 fold enrichment (6-mer frequency, TF over GST control) | 1.69 fold enrichment (6-mer frequency, TF over GST control) | 1.79 fold enrichment (6-mer frequency, TF over GST control) | 2.23 fold enrichment (6-mer frequency, TF over GST control) | 1.55 fold enrichment (6-mer frequency, TF over GST control) | 1.91 fold enrichment (6-mer frequency, TF over GST control) | 1.82 fold enrichment (6-mer frequency, TF over GST control) | 1.7 fold enrichment (6-mer frequency, TF over GST control)
